Test results reported in PubChem BioAssay (NCI).
Values joined by “and” are separate entries in the source; they are usually repeats but may differ in a detail not shown here. Identical values can stand only once. This is part of a sample that, as a whole, favours compounds with a hit. Of some 83,000 tested, about 20% had one in any assay.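 Activity criterion: percent growth below 10, measured after cells in 96-well plates were exposed to a single compound concentration for 48 hours.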 Active and inactive are the calls of the source.

tested on: ACHN renal; assay: NCI-60 one-dose screen, 48 h (100 = growth as untreated, 0 = no growth, -100 = all killed); conditions: 10 µM unless noted

Row | Structure (SMILES) | growth
1 | COc1cc2c(c(OC)c1OC)-c1ccc(OC)c(=O)cc1[C@@H](NC(C)=O)CC2 | 27.8% (inactive) and 27.2% (inactive) and 30.5% (inactive)
2 | CCN(CC)CCCC(CNc1ccnc2cc(Cl)ccc12)c1ccc(Cl)cc1 (stereo not drawn) | -80.7% (active) and 2.15% (active)
3 | N#CCCOc1ccccc1 | 102% (inactive)
4 | COc1ccc(/C(C#N)=C/c2ccccn2)cc1 | 108% (inactive) and 109% (inactive)
5 | CCN(CC)C(=S)SSC(=S)N(CC)CC | 71.1% (inactive) and 101% (inactive)
6 | Nc1ccc(N=Nc2ccc(S(=O)(=O)O)cc2)cc1S(=O)(=O)O | 99.8% (inactive) and 100% (inactive)
7 | CCN(CC)CCOc1ccc2c(c1)C(=O)c1cc(OCCN(CC)CC)ccc1-2 | 46.7% (inactive)
8 | O=C1OC2(c3ccccc31)c1ccc(O)c(O)c1Oc1c2ccc(O)c1O | 101% (inactive) and 113% (inactive)
9 | O=S(=O)(Nc1ccccc1)C1CCCCC1 | 110% (inactive) and 103% (inactive)
10 | CCNC(=O)Nc1ccc(-c2nc3c(c(N4CCOC[C@@H]4C)n2)CCN(C2COC2)C3)cc1 | 34.6% (inactive) and 7.24% (active)
11 | CC(C)Cc1ccc(C(C)C(=O)NCc2ccc(Cn3c(=O)sn(CCCCl)c3=O)cc2)cc1 (stereo not drawn) | 97.3% (inactive) and -100% (active)
12 | OCc1ccccn1 | 107% (inactive)
13 | Nc1ncnc2c1ncn2C1CC(O)C(CO)O1 (stereo not drawn) | 110% (inactive) and 120% (inactive)
14 | CCCCCCCCCCCCCCCc1cc(O)ccc1N | 90% (inactive) and 76.8% (inactive)
15 | Cc1ccc2nc3c(nc2c1)-c1cccc2cccc-3c12 | 68.6% (inactive)
16 | O=[N+]([O-])c1ccc(/C=N\NC(=S)Nc2ccc(F)cc2)cc1 | 86.2% (inactive) and 93.4% (inactive)
17 | CCN(CC)C(=O)c1cccnc1 | 107% (inactive)
18 | CN1CCN(CCC=C2c3ccccc3Sc3ccc(S(=O)(=O)N(C)C)cc32)CC1 | 65.8% (inactive) and 73.1% (inactive)
19 | Oc1nc(NCCc2ccccc2)sc1/C=C1\C=Nc2ncccc21 | -12% (active) and 16% (inactive)

Row | Structure (SMILES) | growth
20 | COc1cc2nc(N3CCN(C(=O)C4COc5ccccc5O4)CC3)nc(N)c2cc1OC (stereo not drawn) | 121% (inactive) and 92.4% (inactive) and 98.8% (inactive)
21 | c1ccc2cc(C[n+]3ccn(Cc4ccc5ccccc5n4)c3)ccc2c1 | 86.3% (inactive) and 102% (inactive)
22 | COc1ccc(Cn2c(NCCN=C(N)N)nc(=O)n(Cc3ccc(F)cc3)c2=O)cc1 | 97.7% (inactive) and 102% (inactive)
23 | O=C(N/N=C/c1cccc2ccccc12)C1CC1 | 127% (inactive) and 110% (inactive)
24 | CC(C)CNC(=O)c1ccccc1C(=O)NC1(C(=O)NCC(C)C)CCCC1 | 102% (inactive) and 104% (inactive)
25 | Cn1c(=O)n(-c2ccc(C(C)(C)C#N)cc2)c2c3cc(-c4cnc5ccccc5c4)ccc3ncc21 | 5.22% (active) and 9.17% (active)
26 | CN(C)c1ccc(C(Cc2ccc3ccccc3n2)Cc2ccc3ccccc3n2)cc1 | 50.5% (inactive) and 89.6% (inactive)
27 | Cc1ccc(S(=O)(=O)Nc2ccc3cc([N+](=O)[O-])ccc3c2[N+](=O)[O-])cc1 | 71.2% (inactive) and 94.5% (inactive)
28 | NS(=O)(=O)c1cc2c(cc1Cl)NC(C(Cl)Cl)NS2(=O)=O (stereo not drawn) | 96.7% (inactive) and 92.4% (inactive)
29 | Nc1ccccc1Nc1ccccc1 | 85.5% (inactive) and 75.2% (inactive)
30 | c1ccc2c(CC3=NCCN3)cccc2c1 | 102% (inactive) and 116% (inactive)
31 | Clc1ccc(NC(Nc2ccc(Cl)cc2)C(Cl)(Cl)Cl)cc1 | 41.6% (inactive)
32 | CCOc1ccc2c(S(=O)(=O)O)cccc2c1[N+](=O)[O-] | 103% (inactive) and 105% (inactive)
33 | CCN(CC)CCCC(C)N(Cc1ccccc1)CC(O)c1ccc(Cl)cc1 (stereo not drawn) | 117% (inactive) and 103% (inactive)
34 | Cn1cnc([N+](=O)[O-])c1Sc1ncnc2nc[nH]c12 | 84% (inactive) and 121% (inactive)
35 | Nc1nc2ncc(CNc3ccc(C(=O)N[C@@H](CCc4nn[nH]n4)C(=O)O)cc3)nc2c(=O)[nH]1 | 92.2% (inactive) and 104% (inactive)
36 | Oc1c(Cl)cc(Cl)cc1Sc1cc(Cl)cc(Cl)c1O | 15.2% (inactive) and 105% (inactive)
37 | O=S1(=O)CC(Br)C(Br)C1 (stereo not drawn) | 42.2% (inactive) and 69.8% (inactive)
38 | CN(C)c1ccc2nc3ccc(N)cc3[n+](-c3ccccc3)c2c1 | 73.5% (inactive) and 30.8% (inactive)
